Measurements reported in the supplement of paper PMC11732987, “Enantioselective OTUD7B fragment discovery through chemoproteomics screening and high-throughput optimisation” (Communications Chemistry, 2025).

Assays:
Experiment in all cases: log2 ratio of Biotin-Ahx-Ub-VS probe labelling (fragment/DMSO); higher = less target engagement (more negative = stronger competition), active = hit call of the paper (q ≤ 0.05, log2 ratio ≤ -1)
Conditions in all cases: compound concentration: 200 uM; treatment time: 3 h
[1] = target: UniProt O00507
Summary of the method: (§1)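 Triplicate samples of HEK293T lysate, 495 µg each, received fragment at 200 µM or vehicle for 3 h, followed by Biotin-Ahx-Ub-VS (0.5 µM final) for 1 h. After NeutrAvidin enrichment of labelled DUBs and LysC/trypsin digestion, peptides were run by diaPASEF LC-MS/MS. The values are average log2 fragment/vehicle ratios from global-median-normalised Spectronaut label-free quantities, tested by unpaired t-test on proteins having ≥2 unique peptides.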

[2] = target: UniProt P51784
Summary of the method: as §1

[3] = target: T1, UniProt Q5T2D3
T1 sequence (whole entry): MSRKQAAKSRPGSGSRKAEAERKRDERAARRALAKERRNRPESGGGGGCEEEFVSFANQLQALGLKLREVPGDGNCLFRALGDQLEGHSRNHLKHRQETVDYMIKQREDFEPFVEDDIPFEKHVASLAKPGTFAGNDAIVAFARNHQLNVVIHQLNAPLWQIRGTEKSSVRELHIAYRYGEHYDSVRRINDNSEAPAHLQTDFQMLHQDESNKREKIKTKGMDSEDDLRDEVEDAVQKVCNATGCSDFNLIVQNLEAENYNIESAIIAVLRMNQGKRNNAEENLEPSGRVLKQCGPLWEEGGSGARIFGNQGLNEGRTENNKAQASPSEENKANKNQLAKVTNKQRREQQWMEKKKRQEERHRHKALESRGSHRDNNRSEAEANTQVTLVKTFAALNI
Summary of the method: as §1

[4] = target: T2, UniProt Q8TE49
T2 sequence (whole entry): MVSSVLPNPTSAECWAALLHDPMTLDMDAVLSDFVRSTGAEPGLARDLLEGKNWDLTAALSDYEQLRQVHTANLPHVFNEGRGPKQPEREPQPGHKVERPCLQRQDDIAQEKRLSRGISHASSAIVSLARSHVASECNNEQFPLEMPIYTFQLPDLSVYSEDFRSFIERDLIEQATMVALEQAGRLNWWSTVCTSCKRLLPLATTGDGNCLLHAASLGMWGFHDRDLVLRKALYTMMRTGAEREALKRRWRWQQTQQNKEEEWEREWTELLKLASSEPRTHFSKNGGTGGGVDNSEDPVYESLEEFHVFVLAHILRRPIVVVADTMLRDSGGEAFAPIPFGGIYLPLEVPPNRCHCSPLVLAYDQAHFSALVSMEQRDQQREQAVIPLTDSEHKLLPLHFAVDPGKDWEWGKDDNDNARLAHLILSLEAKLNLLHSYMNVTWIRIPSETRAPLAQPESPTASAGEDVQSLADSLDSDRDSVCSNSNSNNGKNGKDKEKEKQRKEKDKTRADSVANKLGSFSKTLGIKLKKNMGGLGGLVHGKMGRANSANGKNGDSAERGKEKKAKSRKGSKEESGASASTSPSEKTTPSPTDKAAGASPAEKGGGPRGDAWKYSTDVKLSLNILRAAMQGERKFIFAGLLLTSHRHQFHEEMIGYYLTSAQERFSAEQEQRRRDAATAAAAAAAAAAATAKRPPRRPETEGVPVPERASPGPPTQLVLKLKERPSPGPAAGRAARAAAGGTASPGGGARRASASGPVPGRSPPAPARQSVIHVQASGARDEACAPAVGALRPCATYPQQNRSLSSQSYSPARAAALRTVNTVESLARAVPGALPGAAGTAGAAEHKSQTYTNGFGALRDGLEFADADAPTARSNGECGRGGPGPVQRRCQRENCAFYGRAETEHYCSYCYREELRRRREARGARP
Summary of the method: as §1

[5] = target: T3, UniProt Q9P2H5
T3 sequence (whole entry): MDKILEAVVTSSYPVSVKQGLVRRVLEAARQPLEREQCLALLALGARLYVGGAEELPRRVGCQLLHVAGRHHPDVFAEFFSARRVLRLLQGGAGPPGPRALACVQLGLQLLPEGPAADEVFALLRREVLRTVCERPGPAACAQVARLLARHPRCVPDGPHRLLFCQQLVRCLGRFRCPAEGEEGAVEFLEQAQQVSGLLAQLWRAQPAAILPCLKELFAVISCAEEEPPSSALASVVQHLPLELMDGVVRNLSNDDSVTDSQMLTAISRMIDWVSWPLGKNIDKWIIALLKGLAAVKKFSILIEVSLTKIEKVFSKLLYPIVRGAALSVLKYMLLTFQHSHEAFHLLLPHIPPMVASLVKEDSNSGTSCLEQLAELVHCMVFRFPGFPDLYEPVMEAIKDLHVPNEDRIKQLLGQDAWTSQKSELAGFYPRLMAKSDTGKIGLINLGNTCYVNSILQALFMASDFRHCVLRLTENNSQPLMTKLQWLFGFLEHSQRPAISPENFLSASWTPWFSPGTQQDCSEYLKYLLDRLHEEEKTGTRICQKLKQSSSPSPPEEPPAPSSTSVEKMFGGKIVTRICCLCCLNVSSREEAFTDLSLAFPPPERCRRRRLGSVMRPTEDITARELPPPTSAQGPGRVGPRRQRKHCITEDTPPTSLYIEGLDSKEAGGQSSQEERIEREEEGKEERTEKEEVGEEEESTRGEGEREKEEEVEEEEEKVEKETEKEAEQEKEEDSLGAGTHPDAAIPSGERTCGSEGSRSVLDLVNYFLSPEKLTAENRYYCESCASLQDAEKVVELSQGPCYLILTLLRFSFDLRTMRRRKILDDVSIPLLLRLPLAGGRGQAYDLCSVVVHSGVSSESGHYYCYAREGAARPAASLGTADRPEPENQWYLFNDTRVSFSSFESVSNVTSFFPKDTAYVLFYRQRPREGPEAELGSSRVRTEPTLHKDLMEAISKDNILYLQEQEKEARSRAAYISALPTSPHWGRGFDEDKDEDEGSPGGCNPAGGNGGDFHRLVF
Summary of the method: as §1

[6] = target: T4, UniProt Q9UGI0
T4 sequence (whole entry): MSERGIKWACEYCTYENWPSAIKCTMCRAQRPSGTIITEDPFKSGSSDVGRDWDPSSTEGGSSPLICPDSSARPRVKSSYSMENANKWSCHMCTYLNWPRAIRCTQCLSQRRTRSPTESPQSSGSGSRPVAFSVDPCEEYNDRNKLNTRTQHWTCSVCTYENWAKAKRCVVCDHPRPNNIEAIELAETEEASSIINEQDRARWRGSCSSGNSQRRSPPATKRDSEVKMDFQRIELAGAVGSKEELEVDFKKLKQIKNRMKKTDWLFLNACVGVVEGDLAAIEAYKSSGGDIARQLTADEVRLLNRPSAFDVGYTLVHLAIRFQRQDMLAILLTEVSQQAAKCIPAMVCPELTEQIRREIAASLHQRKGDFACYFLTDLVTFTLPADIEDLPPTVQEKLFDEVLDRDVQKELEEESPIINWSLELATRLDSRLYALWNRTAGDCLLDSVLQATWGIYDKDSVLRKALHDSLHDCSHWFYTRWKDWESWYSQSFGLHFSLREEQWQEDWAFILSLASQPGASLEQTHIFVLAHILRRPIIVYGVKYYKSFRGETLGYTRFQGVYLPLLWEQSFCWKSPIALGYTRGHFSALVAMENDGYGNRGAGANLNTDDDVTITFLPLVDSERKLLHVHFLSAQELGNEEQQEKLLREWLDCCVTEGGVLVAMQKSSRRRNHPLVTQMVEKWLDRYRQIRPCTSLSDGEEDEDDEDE
Summary of the method: as §1

[7] = target: T5, YOD1 (UniProt Q5VVQ6)
T5 sequence (whole entry): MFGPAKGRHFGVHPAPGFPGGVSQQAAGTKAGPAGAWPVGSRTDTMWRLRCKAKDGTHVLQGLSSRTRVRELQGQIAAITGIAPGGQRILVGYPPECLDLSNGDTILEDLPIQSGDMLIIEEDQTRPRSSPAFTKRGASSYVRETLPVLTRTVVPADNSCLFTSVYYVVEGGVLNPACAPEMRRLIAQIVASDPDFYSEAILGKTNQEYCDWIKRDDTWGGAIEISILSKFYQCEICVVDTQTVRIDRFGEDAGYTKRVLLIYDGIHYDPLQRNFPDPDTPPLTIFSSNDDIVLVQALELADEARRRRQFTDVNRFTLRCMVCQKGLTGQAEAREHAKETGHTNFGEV
Summary of the method: as §1

Measured: log2 ratio of Biotin-Ahx-Ub-VS probe labelling

UniProt P51784, sequence (P51784 whole entry): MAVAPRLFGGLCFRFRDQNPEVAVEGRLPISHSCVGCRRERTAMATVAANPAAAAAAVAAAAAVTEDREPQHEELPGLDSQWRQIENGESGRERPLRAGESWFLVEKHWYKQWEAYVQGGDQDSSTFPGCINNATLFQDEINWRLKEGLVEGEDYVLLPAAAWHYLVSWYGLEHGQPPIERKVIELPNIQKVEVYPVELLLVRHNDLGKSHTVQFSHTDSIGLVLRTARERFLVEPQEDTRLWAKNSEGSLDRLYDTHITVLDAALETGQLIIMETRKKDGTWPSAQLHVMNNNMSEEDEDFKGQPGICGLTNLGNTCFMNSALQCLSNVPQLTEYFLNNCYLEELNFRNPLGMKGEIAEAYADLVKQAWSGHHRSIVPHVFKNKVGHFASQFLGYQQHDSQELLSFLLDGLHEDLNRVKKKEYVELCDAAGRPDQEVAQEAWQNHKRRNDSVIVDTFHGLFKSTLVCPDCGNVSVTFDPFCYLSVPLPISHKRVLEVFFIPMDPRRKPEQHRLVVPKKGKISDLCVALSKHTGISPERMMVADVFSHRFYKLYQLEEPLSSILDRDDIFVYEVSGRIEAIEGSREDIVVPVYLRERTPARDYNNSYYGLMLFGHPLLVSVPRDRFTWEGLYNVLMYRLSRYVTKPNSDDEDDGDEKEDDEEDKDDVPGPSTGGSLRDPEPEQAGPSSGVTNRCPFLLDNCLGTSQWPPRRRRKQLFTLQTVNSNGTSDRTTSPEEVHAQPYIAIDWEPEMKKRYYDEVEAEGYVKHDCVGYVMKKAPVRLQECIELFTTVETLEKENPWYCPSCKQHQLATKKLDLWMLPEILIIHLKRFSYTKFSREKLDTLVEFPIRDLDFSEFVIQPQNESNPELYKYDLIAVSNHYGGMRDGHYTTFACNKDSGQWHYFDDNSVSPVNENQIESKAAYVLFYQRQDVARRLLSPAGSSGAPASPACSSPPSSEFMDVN
UniProt O00507, sequence (O00507 whole entry, the tested form may be a part): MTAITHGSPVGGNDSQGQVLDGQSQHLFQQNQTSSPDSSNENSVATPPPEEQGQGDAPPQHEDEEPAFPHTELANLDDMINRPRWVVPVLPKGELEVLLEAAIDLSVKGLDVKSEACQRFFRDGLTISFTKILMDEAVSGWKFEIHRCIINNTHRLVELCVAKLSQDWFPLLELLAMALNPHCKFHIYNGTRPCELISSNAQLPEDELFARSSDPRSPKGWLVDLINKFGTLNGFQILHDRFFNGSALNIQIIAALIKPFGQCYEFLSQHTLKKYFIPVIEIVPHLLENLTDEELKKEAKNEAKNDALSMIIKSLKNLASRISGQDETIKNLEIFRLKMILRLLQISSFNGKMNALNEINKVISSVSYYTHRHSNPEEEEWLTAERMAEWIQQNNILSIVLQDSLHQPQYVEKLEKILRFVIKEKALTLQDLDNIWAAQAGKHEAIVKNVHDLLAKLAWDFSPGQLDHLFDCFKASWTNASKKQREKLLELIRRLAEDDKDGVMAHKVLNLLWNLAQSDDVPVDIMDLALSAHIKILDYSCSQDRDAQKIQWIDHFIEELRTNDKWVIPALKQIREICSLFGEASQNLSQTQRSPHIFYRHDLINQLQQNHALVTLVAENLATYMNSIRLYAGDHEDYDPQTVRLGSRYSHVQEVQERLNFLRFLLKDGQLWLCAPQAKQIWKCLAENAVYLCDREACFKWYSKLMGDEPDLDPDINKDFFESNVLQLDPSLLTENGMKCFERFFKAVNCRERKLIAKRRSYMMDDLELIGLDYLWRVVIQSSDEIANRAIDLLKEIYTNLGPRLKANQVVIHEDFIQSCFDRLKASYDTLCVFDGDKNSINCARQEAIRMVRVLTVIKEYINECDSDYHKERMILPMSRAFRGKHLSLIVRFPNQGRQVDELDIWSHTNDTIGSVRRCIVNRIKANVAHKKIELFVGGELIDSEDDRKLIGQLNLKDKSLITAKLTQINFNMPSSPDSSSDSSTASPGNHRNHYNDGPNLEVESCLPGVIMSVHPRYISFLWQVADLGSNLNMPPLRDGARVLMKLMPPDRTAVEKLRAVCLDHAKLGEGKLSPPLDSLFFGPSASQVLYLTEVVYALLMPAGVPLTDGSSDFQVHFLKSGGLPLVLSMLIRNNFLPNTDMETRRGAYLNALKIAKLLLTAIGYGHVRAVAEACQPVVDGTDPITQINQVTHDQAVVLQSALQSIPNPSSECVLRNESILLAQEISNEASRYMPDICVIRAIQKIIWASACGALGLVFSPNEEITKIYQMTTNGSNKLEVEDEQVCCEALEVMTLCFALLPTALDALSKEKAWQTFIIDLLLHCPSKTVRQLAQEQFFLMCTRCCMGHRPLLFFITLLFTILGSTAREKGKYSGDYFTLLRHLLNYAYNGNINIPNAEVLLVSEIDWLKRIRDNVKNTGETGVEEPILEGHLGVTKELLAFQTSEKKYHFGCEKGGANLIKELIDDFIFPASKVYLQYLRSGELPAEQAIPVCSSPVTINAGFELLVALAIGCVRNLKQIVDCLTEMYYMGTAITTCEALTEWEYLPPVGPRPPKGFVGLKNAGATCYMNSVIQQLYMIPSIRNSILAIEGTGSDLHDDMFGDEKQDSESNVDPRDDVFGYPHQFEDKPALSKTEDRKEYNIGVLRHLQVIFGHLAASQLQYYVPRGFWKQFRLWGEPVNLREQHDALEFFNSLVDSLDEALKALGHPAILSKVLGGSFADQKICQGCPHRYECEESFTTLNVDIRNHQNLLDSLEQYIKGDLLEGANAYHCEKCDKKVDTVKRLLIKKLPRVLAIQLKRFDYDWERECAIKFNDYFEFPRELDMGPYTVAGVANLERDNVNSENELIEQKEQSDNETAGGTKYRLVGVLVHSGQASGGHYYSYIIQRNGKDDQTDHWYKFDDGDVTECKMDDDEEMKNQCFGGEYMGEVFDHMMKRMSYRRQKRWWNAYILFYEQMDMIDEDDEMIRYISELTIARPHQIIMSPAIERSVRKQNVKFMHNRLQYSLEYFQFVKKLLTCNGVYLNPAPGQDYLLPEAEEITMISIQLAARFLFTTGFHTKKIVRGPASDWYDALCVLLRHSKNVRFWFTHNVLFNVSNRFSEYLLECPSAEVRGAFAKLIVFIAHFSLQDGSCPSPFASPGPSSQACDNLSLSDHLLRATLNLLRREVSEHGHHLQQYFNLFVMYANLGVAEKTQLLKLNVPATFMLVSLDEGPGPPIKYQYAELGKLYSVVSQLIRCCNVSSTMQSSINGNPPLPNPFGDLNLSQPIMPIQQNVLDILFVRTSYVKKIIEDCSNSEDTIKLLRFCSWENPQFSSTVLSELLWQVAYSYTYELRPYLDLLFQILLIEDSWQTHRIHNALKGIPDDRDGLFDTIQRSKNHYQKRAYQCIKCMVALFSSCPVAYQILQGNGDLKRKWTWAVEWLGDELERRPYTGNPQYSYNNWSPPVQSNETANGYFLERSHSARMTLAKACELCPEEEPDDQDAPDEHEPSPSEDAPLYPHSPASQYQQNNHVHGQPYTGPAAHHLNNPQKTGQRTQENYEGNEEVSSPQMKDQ

O=C(CCl)N(C1CCCC1)C1CCS(=O)(=O)C1 (stereo not drawn)
inactive: [1] 0.335 | [2] -0.112 | [3] -0.128 | [4] -0.372 | [5] -0.386 | [6] -0.121 | [7] 0.15

N#Cc1ccc(CNC(=O)CCl)cc1
inactive: [1] -0.0509 | [2] -0.059 | [3] -0.00706 | [4] -0.236 | [5] -0.0879 | [6] -0.592 | [7] -0.136

Cl.Cn1ncc2c1CCCC2NC(=O)CCl (stereo not drawn)
inactive: [1] -0.0339 | [2] -0.154 | [3] -0.121 | [5] -0.276 | [6] 0.0166 | [7] -0.109
active: [4] -3.69

Cl.O=C(CCl)N1CCC(Cc2nccs2)C1 (stereo not drawn)
inactive: [1] -0.185 | [2] 0.0118 | [3] -0.239 | [4] -0.308 | [5] -0.239 | [6] -0.507 | [7] -0.104

O=C(CCl)N1CCOCC1C1CC1 (stereo not drawn)
inactive: [1] -0.0511 | [2] 0.141 | [3] -0.288 | [4] -0.663 | [5] -0.279 | [6] -0.344 | [7] -0.172

NC(=O)C1CCCCN1C(=O)CCl (stereo not drawn)
active: [4] -1.95
inactive: [1] 0.156 | [2] -0.0148 | [3] -0.206 | [5] -0.204 | [6] -0.866 | [7] 0.154

O=C(CCl)Nc1nnc(CC(F)(F)F)o1
inactive: [1] -0.0948 | [2] -6e-05 | [3] -0.844 | [4] -0.179 | [5] -0.149 | [6] -0.304 | [7] 0.0603

CC(c1ccccc1)N(C)C(=O)CCl (stereo not drawn)
inactive: [1] -0.143 | [2] -0.169 | [3] -0.0617 | [4] -0.555 | [5] -0.0284 | [6] -0.295 | [7] 0.101

O=C(CCl)NCc1ccc(N2CCOCC2)c(F)c1
inactive: [1] 0.631 | [2] 0.16 | [3] -0.134 | [4] -0.275 | [5] -0.291 | [6] -0.051 | [7] 0.276

O=C(CCl)N1CCC(C(=O)N2CCCC2)CC1
inactive: [1] -0.126 | [2] -0.2 | [3] -0.068 | [4] -0.199 | [5] -0.139 | [6] 0.0373 | [7] 0.122

Cl.O=C(CCl)N1CCC(n2nc3ccccc3n2)CC1
inactive: [1] -0.531 | [2] -0.268 | [3] -0.193 | [4] -0.712 | [5] -0.415 | [6] -0.422 | [7] -0.0827

O=C(CCl)N1CCOC(CCc2ccccc2)C1 (stereo not drawn)
inactive: [1] -0.798 | [2] -0.097 | [3] -0.306 | [4] -0.84 | [5] -0.236 | [6] -0.876 | [7] -0.418

CNC(=O)C1(NC(=O)CCl)CCCCC1
inactive: [1] 0.215 | [2] 0.188 | [3] -0.364 | [4] -0.591 | [5] -0.0698 | [6] 0.0155 | [7] -0.0513

Cc1noc(N2CCN(C(=O)CCl)CC2)n1.Cl
inactive: [1] 0.416 | [2] 0.139 | [3] -0.466 | [4] -0.674 | [5] -0.642 | [6] -0.369 | [7] 0.313

Cc1n[nH]c2c1CN(C(=O)CCl)CC2
active: [4] -1.43 | [6] -1.32
inactive: [1] -0.966 | [2] -0.554 | [3] -0.696 | [5] -0.801 | [7] -0.674

O=C(CCl)N1CC2(CCOCC2)C1
inactive: [1] -0.0593 | [2] 0.164 | [3] -0.249 | [4] -0.469 | [5] -0.109 | [6] -0.328 | [7] -0.131

Cc1cc(CC(C)NC(=O)CCl)n[nH]1 (stereo not drawn)
inactive: [1] -0.165 | [2] -0.131 | [3] -0.595 | [4] 0.0154 | [5] -0.232 | [6] -0.68 | [7] 0.241

Cl.O=C(CN1CCN(C(=O)CCl)CC1)Nc1ccc(F)cc1
inactive: [1] 0.543 | [2] 0.0839 | [3] -0.013 | [4] -0.19 | [5] -0.164 | [6] -0.166 | [7] 0.204

O=C(CCl)N1CCCCCC1c1ncon1 (stereo not drawn)
inactive: [1] -0.0474 | [2] -0.00586 | [3] -0.23 | [4] -0.401 | [5] -0.21 | [6] -0.661 | [7] 0.022
